MARV entry inh: qHTS for inhibitors of binding or entry into cells for Marburg Virus; Marburg virus pseudotyped entry inhibition, cell reporter; Potency, µM (titrated, usually from 37.8 µM), for the others: at the highest dose activity change, negative = inhibition, most hits filed as inhibitors; 1.8% of 300,000 active; AID 540276, 2011; calls by dose curve; tested in HEK293 cells
FMDV inh: High Throughput Screening for Foot and Mouth Disease Virus Antivirals. FMDV antiviral cell-based qHTS. Potency, µM (doses to about 57.9 µM), for the others: at the highest dose activity change, negative = inhibition, most hits filed as inhibitors. 1.2% of 410,000 active. AID 1159524, 2015; calls by dose curve; tested in HEK293T cells; note: read-out not given here; nearly all actives have a fitted effect of over 45% in size
Sm TGR inh: qHTS Assay for the Inhibitors of Schistosoma Mansoni Peroxiredoxins; AID 485364, 2010; 3% of 360,000 active; purified TGR, DTNB reduction, TNB absorbance 405 nm; Potency, µM (doses to about 114 µM), inactives show at the highest dose activity change, negative = inhibition, actives largely listed as inhibitors; active = well fitted inhibition curve with a large enough effect; inconclusive = small, poorly fitted or top-dose-only effect; inactive = no such curve, though single readings can be large or run the other way; note: nearly all actives have a fitted effect of over 60% in size
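Kinetic colorimetric format: TGR-catalysed, NADPH-driven DTNB reduction monitored via TNB absorbance. Enzyme dispensed at 20 nM; compound exposure 15 min at room temperature before reaction start.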
VACV Venus inh: qHTS for Stage-Specific Inhibitors of Vaccinia Orthopoxvirus: Venus Reporter Primary qHTS. Vaccinia virus Venus reporter expression, fluorescence. Potency, µM (highest dose often 36.5 µM), for inactives: at the highest dose activity change, negative = inhibition, hits mostly inhibitors. 0.46% of 330,000 active. AID 720580, 2013; calls by dose curve; tested in A549 cells; note: nearly all actives have a fitted effect of over 30% in size
Lassa entry inh: qHTS for Inhibitors of binding or entry into cells for Lassa Virus; Lassa virus pseudotype entry inhibition, cell reporter; Potency, µM (doses to about 37.9 µM), without a hit: top-dose activity change, negative = inhibition, actives largely listed as inhibitors; 1.2% of 300,000 active; calls by dose curve; tested in HEK293 cells; note: nearly all actives have a fitted effect of over 50% in size
Vaccinia mCherry: qHTS for Stage-Specific Inhibitors of Vaccinia Orthopoxvirus: mCherry Reporter Primary qHTS. Vaccinia virus mCherry reporter infection, fluorescence. Potency, µM (doses to about 36.5 µM), for inactives: top-dose activity change, negative = inhibition, most hits filed as inhibitors. 0.63% of 310,000 active; calls by dose curve; tested in A549 cells; note: nearly all actives have a fitted effect of over 35% in size
The depositor's hits bear a star; i = inactive; u = inconclusive; x = not tested or not shown; [ ] = another dose, or the depositor's remark. Most compounds without a hit are left out; they make up all but 5.4% or so of the library. % is set by controls: 0 for no effect and ±100 for the full control effect; potency is the fitted concentration of half-maximal effect.

SMILES	MARV entry inh	FMDV inh	Sm TGR inh	VACV Venus inh	Lassa entry inh	Vaccinia mCherry
Cc1ccc(C2CC(=O)NC(SCc3ccccc3)=C2C#N)o1 (stereo not drawn)	2%	u	u	-17%	-19%	-17%
C[C@@H]1C[C@H](O)c2cc(Cl)ccc2N1	-27%	-18%	40µM*	-2%	-6%	x
O=c1c(Cl)c(Cl)cnn1Cc1nnc(-c2ccccc2Br)o1	u	u	6.3µM*	u	-17%[46.1 µM]	u
Cc1ccc(-c2cc(C(=O)N3CCN(c4ncccn4)CC3)c3cc(Br)ccc3n2)o1	u	-2%	7.1µM*	1%	-17%	-9%
COCCn1c(-c2ccc(-c3ccc([N+](=O)[O-])cc3Br)o2)nc2c1c(=O)[nH]c(=O)n2CC(C)C	u	u	45µM*	-3%	u	-27%
CC(=O)Nc1ccc(NC(=O)c2nc(S(=O)(=O)Cc3cccc(C)c3)ncc2Cl)cc1	-13%[46.1 µM]	20µM*	7.1µM*	-8%	u	i
CCOCCCNC(=O)CS(=O)(=O)Cc1nc(-c2cccc(OC)c2)oc1C	-15%	0%	45µM*	x	20%	x
O=C(NC(=S)NC1CCS(=O)(=O)C1)c1ccccc1 (stereo not drawn)	x	2%	2%	x	x	x
Clc1ccc2c(N/N=C/c3cccnc3)ccnc2c1	u	5%	0%	-20%	u	u
CC(=O)Oc1cccc(N2C(=O)C3C(C2=O)C2C=CC3C23CC3)c1 (stereo not drawn)	-17%	9%	40µM*	x	20%	x
CCCS(=O)(=O)c1ncc(Cl)c(C(=O)N(Cc2ccccc2)Cc2ccco2)n1	u	16µM*	5µM*	-12%[7.34 µM]	u	-13%[7.34 µM]
Cc1nc2cc(NCc3nc4ccccc4n3Cc3ccccc3)ccc2n1C	10µM*	-30%	8%	-9%	u	u
COCCn1c(-c2ccc(Br)cc2)csc1=Nc1cccnc1	u	32µM*	-12%	u	x	u
CC(C)NC(=O)/C(=C/c1ccco1)c1ccccc1	-5%	0%	u	-24%	-4%	x
CCCCn1c(-c2ccco2)nc2ccccc2c1=O	4%	-20%	56µM*	-11%	6%	x
N#Cc1c(NC(=O)CSc2nc(N)cc(=O)[nH]2)sc2c1CCCCCC2	u	x	9%	-21%	-4%	-23%
COc1ccccc1OCCn1c(COc2cc(C)ccc2C)nc2ccccc21	-1%[46.1 µM]	7%	0%	-16%	-19%[46.1 µM]	-19%
COc1ccc(OC)c(NC(=O)c2c(NCc3cccs3)sc3c2CCCCC3)c1	x	27%	40µM*	-3%	-21%[46.1 µM]	-16%
Cc1cc(NC(=O)CCOc2ccc(F)cc2)no1	u	-10%	0.71µM*	-15%	u	i
CC(=O)/C(C#N)=C1\NC(=O)C(Cc2ccccc2Cl)S1 (stereo not drawn)	u	51%	6%	57%	2.3µM*	u
Nc1c(C(=O)Nc2ccc(Br)cc2)sc2nc(-c3ccco3)ccc12	-16%	u	0.79µM*	-29%	u	u
O=C(COc1ccc(F)cc1)Nc1ccc2nc(SCC(=O)N3CCOCC3)sc2c1	u	u	0%	-18%	-10%[46.1 µM]	-14%
COc1cccc(C(c2c(NC(=O)c3ccccc3)sc(C)c2C)N2CCN(C)CC2)c1 (stereo not drawn)	20µM*	-23%	-2%	-19%	u	i
COc1ccc(NC(=O)/C(C#N)=C/c2cc(C)n(-c3ccc(N4CCOCC4)c([N+](=O)[O-])c3)c2C)cc1	-15%	4µM*	4%	-14%	u	i
COc1ccc(CNC(=O)CN2C(=O)COc3ccccc32)c(OC)c1	x	9%	8%	-11%	u	-7%
SMILES	MARV entry inh	FMDV inh	Sm TGR inh	VACV Venus inh	Lassa entry inh	Vaccinia mCherry
O=C(CSc1nc(O)c(C/C=C/c2ccccc2)c(=O)[nH]1)Nc1cccc(F)c1	5%[46.1 µM]	21%	-25%	-11%	-4%[46.1 µM]	-11%
Cc1ccc(-c2nnc(N3CCC(C)CC3)c3ccccc23)cc1C	-26%[46.1 µM]	20µM*	5%	13µM*	3%	28µM*
COc1ccc(C2C(C(=O)Nc3cc(C)on3)c3ccccc3C(=O)N2C)cc1 (stereo not drawn)	1%	-21%	-2%	x	6%	x
CC(C)(C)OC(=O)N1CCC(c2c(C(=O)Nc3ccc4c(c3)OCO4)cnn2-c2ccc(F)cc2F)CC1	x	18%	-3%	-6%	-23%[46.1 µM]	-5%
CCC(CC)NC(=O)Nc1cccc(C)c1C	x	-6%	18%	x	x	x
CCOc1cc(/C=N/NC(=O)c2cc(C)n(-c3ccc(F)cc3)c2C)ccc1O	x	-29%	56µM*	x	x	x
COc1ccc(NC(=O)c2c(NCc3cccc(F)c3)sc3c2CCCC3)c(OC)c1	x	40%	-15%	-8%	-10%[46.1 µM]	-8%
Cc1ccc(Nc2nc(N3CCOCC3)nc(N3CCOCC3)n2)cc1	1.2µM*	-1%	7%	-12%	-37%	-12%
Cc1ccc2c(CC(=O)N3CCOc4ccc(CN5C[C@@H](C)O[C@@H](C)C5)cc4C3)cc(=O)oc2c1	x	-6%	x	-11%	x	-6%
CCOc1ccccc1NC(=O)CSc1cn[nH]n1	1%[46.1 µM]	4%	2%	6%	2%	u
O=C(Nc1ccccn1)c1cc2ccccc2o1	u	x	-16%	-6%	4.6µM*	i
CCOc1ccc2noc3c2c1C(=O)c1ccccc1-3	x	-20%	u	x	x	x
Cc1ccc(CNC(=O)C(C)n2nc(C)n3c(cc4sccc43)c2=O)cc1 (stereo not drawn)	-9%[46.1 µM]	-11%	-4%	-1%	x	-5%
CN(Cc1ccccc1)c1ccc2cc(S(=O)(=O)N3CCCCC3)ccc2n1	x	-14%	5%	-3%	u	-4%
COc1cccc2c1C(=O)c1c(O)c3c(c(O)c1C2=O)C[C@@](O)(C(=O)CO)C[C@@H]3O[C@H]1C[C@H](N)[C@H](OC2CCCCO2)[C@H](C)O1 (stereo partly drawn)	1.3µM*	x	x	441%	1.1µM*	311%
CCCn1c(=O)c2sccc2n2c(CCCC(=O)N3CCN(c4ccccc4)CC3)nnc12	x	-13%	5%	-1%	8%[46.1 µM]	-11%
Cc1ccc(N(C)C(=O)c2cnc(N3CCOCC3)c3ccccc23)cc1C	x	-13%	5%	-7%	u	-5%
CCN(C(=O)CSc1nc2n[nH]c(C)c2c(=N)n1-c1cccc(OC)c1)c1cccc(C)c1	x	u	-32%	u	-31%[46.1 µM]	u
COCCS(=O)(=O)N(Cc1ccc(Br)cc1)[C@@H](C)C(=O)OC	x	-28%	x	7.1µM*	x	u
Cc1c(NC2(C#N)CCCCC2)c(=O)n(-c2ccccc2)n1C	9%[46.1 µM]	-12%	20µM*	-15%	-24%	6%
CCN1C(=O)NC(c2cccs2)C(C(=O)OC)=C1C (stereo not drawn)	1%[14.2 µM]	x	x	x	x	x
